SMILES strings stand for the structures. Calls of active or inactive are those of the source. The calls were made as follows: active = hit-call score of the fitted dose curve at least 0.9, where 1 is the maximum; inactive = score below 0.9.

The AC50 is the concentration giving half of the maximal activity seen.

The test is described as follows: APR_HepG2_NuclearSize_72hr: Apredica 72-hour HepG2 Assay for Nuclear Size (AID 2282925). The conditions noted are these: high-content imaging, actives raise or lower the signal. As for the experimental part: APR_HepG2_72hr is a cell-based, multiplexed-readout assay that uses HepG2, a human liver cell line, with measurements taken at 72 hours after chemical dosing in a 384-well plate.APR_HepG2_NuclearSize_72hr is one of 10 assay component(s) measured or calculated from the APR_HepG2_72hr assay. It is designed to make measurements of cell phenotype, a form of morphology reporter, as detected with fluorescence intensity signals by HCS Fluorescent Imaging technology.Data from the assay component APR_HepG2_NuclearSize_72hr was analyzed into 1 assay endpoint. This assay endpoint, APR_HepG2_NuclearSize_72hr, was analyzed with bidirectional fitting relative to DMSO as the negative control and baseline of activity. Using a type of morphology reporter, measures of all nuclear dna for gain or loss-of-signal activity can be used to understand the signaling at the nuclear-level. Furthermore, this assay endpoint can be referred to as a primary readout, because this assay has produced multiple assay endpoints where this one serves a signaling function. To generalize the intended target to other relatable targets, this assay endpoint is annotated to the cell morphology intended target family, where the subfamily is organelle conformation.
Cells were treated with dimethyl sulfoxide (DMSO) as a solvent control at a final concentration of 0.5% v/v or with compounds in DMSO with a resulting final DMSO concentration of 0.5% v/v. Compound treatment was done at concentrations of 0.39, 0.78, 1.56, 3.12, 6.24, 12.5, 25, 50, 100, and 200 uM in duplicate on each plate. Cells were treated with compounds for 1, 24, or 72 hr. Carbonyl […] m-chloro-phenylhydrazone (CCCP) and taxol were used as positive controls for mitochondrial function and cytoskeletal stability, respectively; DMSO served as the negative control for this experiment. Cells were fixed by the direct addition of 50 uL formaldehyde in Hank's Balanced Salt Solution (HBSS) to a final concentration of 3.7%. After incubation in the fixation medium for 30 min at room temperature (293-298 K), cells were rinsed twice with HBSS and treated with cell permeabilization buffer (16 uL of 0.5% Triton X-100) for 10 min at room temperature (293-298 K) before labeling. For mitochondrial membrane potential and mitochondrial measurements, pre-fixed cells were incubated with 50 uL of MitoTracker Red CMXRos (Invitrogen) at a concentration of 250 nM for 30 min before fixation. In the remaining cases, post-fixed cells were labeled by incubation with a multiplexed mixture of primary antibodies in HBSS for 60 min at room temperature (293-298 K) to detect immunoreactivity of c-Jun (1:500), phospho-histone H3 (1:100), phospho-histone H2A.x (1:200), p53 (1:400), alpha-tubulin (1:200) and Hoechst 33342 (2 ug/mL). Cells were labeled for multiplexed imaging on two separate plates: a) Hoechst 33342, MitoTracker Red, phospho-histone H3, and alpha-tubulin, and b) Hoechst 33342, phospho-histone H2A.x, and c-Jun. A final rinse with HBSS (50 uL) was performed before analysis. The primary and secondary antibodies for the proteins were phospho-histone H3 (rabbit anti-phospho-histone H3 and FITC-donkey anti-rabbit IgG), phospho-histone H2A.x (mouse anti-phospho-histone H2A.x and FITC-donkey anti-mouse IgG), c-Jun (rabbit anti-phospho-c-Jun and Cy3-donkey anti-rabbit IgG), p53 (sheep anti-p53 and Cy5-donkey anti-sheep IgG), alpha-tubulin (mouse anti-alpha-tubulin and Cy5-donkey anti-mouse IgG). These antibodies are available as the CellCiphr HepG2 assay kit (Millipore).Digital images of each well were captured using a Cellomics ArrayScan VTI (Thermo Scientific Cellomics) (0.8 NA objective, 0.63x optical coupler, and XF-93 filter set) at 20x magnification. The images were acquired using the autofocus feature of the ArrayScan instrument, which entails the following steps. First, the camera focuses on channel 1 (Hoechst 33342), where nuclei are identified. Second, a Z offset of 1 um is used for capturing mitochondria (MitoTracker Red). […]
On to `CCCN(C1CCN(C(=O)C2CCNCC2)CC1)[C@@H]1CCc2ccc(OC)cc2C1`, for which the compound was called inactive.
As for `CCCCCCCCCCCCCCCO`, the outcome was inactive.
As to `C1N2CN3CN1CN(C2)C3`, the compound was classed as inactive.
Consider `CCN(C(=O)c1cc(C)cc(OC[C@H](C)Nc2ccncc2)c1)C(C)C`, for which the compound was classed as inactive.
For `C1=CCCC=CCCC=CCC1`, the compound was called inactive.
As to `CCOCCOCCOCCO`, the outcome was inactive.
Consider `CC(=O)c1ccc2c(c1)[C@H](NC(=O)c1ccc(F)cc1)[C@@H](O)C(C)(C)O2`, for which the outcome was inactive.
For `C[C@](N)(Cc1ccc(O)c(O)c1)C(=O)O`, the compound was called inactive.
Regarding `Cc1[nH]cnc1C[C@H]1CCc2c(C)c3ccccc3n2C1=O`, the compound was called inactive.
Consider `Cc1ccc(O)cc1`, for which the result was inactive.
With `NC(=O)NO`, the result was inactive.
On the same count and under the same terms, then `CC(C)=CCCC(C)=CC=O`, with “inactive”.
For `COCCOc1cc2cc(C(=O)NC3CCN(C(C)C)CC3)n(CC(=O)Nc3ccc(Cl)cn3)c2cn1`, the compound was called inactive.
Still for that read-out and setting: then `O=c1n(CC2CO2)c(=O)n(CC2CO2)c(=O)n1CC1CO1` (stereo not given), with “inactive”; and `O=C(O)c1cccc(Oc2ccccc2)c1`, with “inactive”; and `O=C1CCCCCN1`, with “inactive”.
As to `On1ccccc1=S`, the AC50 is 3.98 µM (active).
Regarding `CC/C(=C\C(=N/O)C(N)=O)C(C)[N+](=O)[O-]` (stereo not given), the compound was classed as inactive.
For `CCCC(=O)OCC`, the result was inactive.
Still for that read-out and setting: then `CC(=O)OCCC(C)C`, with “inactive”; and `C=CC(=C)CCC=C(C)C`, with “inactive”; and `Cn1c(=O)c2c(ncn2C)n(C)c1=O`, with “inactive”.
In the case of `CC[C@H](C)C(=O)O[C@H]1C[C@@H](C)C=C2C=C[C@H](C)[C@H](CC[C@@H]3C[C@@H](O)CC(=O)O3)[C@H]21`, the compound was classed as inactive.
Take `CCn1nc(Cc2ccccc2)cc1C1CCN(C[C@H]2C[C@H](N(C)[C@@H](C(=O)O)C(C)C)C[C@@H]2c2cccc(F)c2)CC1`: the result was inactive.
On the same count and under the same terms, then `CNCc1ccc(NC(=O)c2c[nH]c3c2C(=O)CCC3)cc1`, with “inactive”; and `Oc1ccc2c(c1)-c1ccccc1C2`, with “inactive”.
For `CCOC(=O)c1ccc(C2CCC(NC[C@H](O)COc3ccc(O)c(NS(C)(=O)=O)c3)CC2)cc1` (stereo not given in full), the AC50 was 22.7 µM (active).
For the compound `O=C(CCCCCCCCc1cccnc1)N1CCC(C=C(c2ccccc2)c2ccccc2)CC1`, the compound was classed as inactive.
The same measure, in the same setting: the same measure for `CC[C@H]1CC[C@H](NCc2cc3c(cc2OC)[C@H]2C[C@H]2C(=O)N3C)[C@H](c2ccccc2)N1`: “inactive”; for `COC(=O)CC(=O)OC`: “inactive”.
Consider `CC(C)=CCC/C(C)=C\CO`, for which the compound was classed as inactive.
As for `CCOC(=O)COc1ccc2c(c1)CC(NCC(O)c1cccc(Cl)c1)CC2` (stereo not given), the compound was classed as inactive.
For `CCCCCCCCCCCCc1ccccc1`, the result was inactive.
Turning to `C=CCCCCCCCCC(=O)O`, the compound was called inactive.
The same measure, in the same setting: then `CC(O)CN(CCN(CC(C)O)CC(C)O)CC(C)O` (stereo not given), with “inactive”.
`CC1(C)C(=O)N(Br)C(=O)N1Br`: the outcome was inactive.
In the case of `O=C1OC(=O)C2C3C=CC(C3)C12` (stereo not given), the result was inactive.
For `O=c1[nH]c2ccc(S(=O)CCN3CCC(Cc4ccc(F)cc4)CC3)cc2o1` (stereo not given), the result was inactive.
Same read-out and setting: then `O=C(O)c1cc(N=Nc2ccc(S(=O)(=O)Nc3ccccn3)cc2)ccc1O`, with “inactive”; and `COc1ccc2sc(C(=O)Nc3nnn[nH]3)c(OC(C)C)c2c1`, with “inactive”.

The values are drawn from PubChem BioAssay (EPA / NIEHS).
